hcDAF-12 act: H. contortus DAF-12 nuclear receptor activators, primary screen, cell-based, luminescence, HEK293, lit1-tk-luc reporter | HEK293 hcDAF-12 lit1-tk-luc reporter; 0% DMSO, 100% Δ7-dafachronic acid | activation, % at 6.8 µM | hit rate 1.4% among 370,000 | AID 652067, 2013;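 active = activation above the mean of all tested compounds plus 3 SD, cut at about 5.5% in these data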
DAX1 inh: DAX1 (NR0B1) inhibitors on StAR promoter, primary screen, cell-based, luminescence, SF-1 (NR5A1), full-length DAX-1 | hit rate 1.1% among 370,000 | HEK293T StAR-luciferase reporter, SF-1/DAX-1 repression relief | inhibition, % at 6.8 µM;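 active = inhibition above the mean over all tested compounds plus 3 SD, cut at about 3.6% in these data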;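 also: higher inhibition means more luminescence from relief of DAX-1 repression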
esBAF inh: Bmi1 luciferase reporter increase in mESCs, primary screen, esBAF inhibitor project, mouse ES cells, Bmi1 luciferase knock-in, single point. 24 h; 100% = twice the neutral-well signal. reporter increase, % at 12.5 µM. hit rate 2% among 350,000. AID 602393, 2012; in the data active = activation above about 40%;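 also: a rise in the Bmi1 reporter signal indicates esBAF inhibition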
Wnt act: Wnt/beta-catenin pathway activators, primary screen, cell-based, plate reader, single point | AID 743398, 2014 | activation, % at 9.35 µM | Wnt/beta-catenin reporter cell assay, activator | hit rate 1.2% among 300,000; in the data active = activation above about 30%, passing the limit was not always enough
ssDAF-12 act: S. stercoralis DAF-12 nuclear receptor activators, primary screen, cell-based, luminescence, HEK293, GRIP1 co-expression, lit1-tk-luc | Nuclear hormone receptor DAF-12 (Strongyloides stercoralis) | HEK293 ssDAF-12/GRIP1 lit1-tk-luc reporter; % of 3 µM dafachronic acid response | activation, % at 6.8 µM | hit rate 1% among 370,000 | AID 652126, 2013;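 active = activation above the mean over all tested compounds plus 3 SD, cut at about 0.9% in these data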
hgDAF12 agonist: H. glycines DAF-12 receptor agonists, primary screen, cell-based, luminescence, HEK293, GAL4 fusion, UAS-luciferase. HEK293 GAL4-hgDAF12 UAS-luciferase reporter, agonist luminescence; normalized to butyrate control. AID 687014, 2013. hit rate 1.8% among 370,000. Nuclear hormone receptor DAF-12 (Heterodera glycines), GAL4 fusion. activation, % at 6.8 µM;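 active = activation above a cutoff set at the mean of all screened compounds plus 3 SD, cut at about 10% in these data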
LXR ag: LXR agonists, Gal4 luciferase reporter, confirmation, counter-screen for hcDAF-12 agonist project, cell-based, luminescence, HEK293, H. contortus campaign. shares compounds with hcDAF-12 act. HEK293 Gal4-LXR tk-luc reporter, 24 h; normalized: DMSO 0%, positive control 100%. activation, % at 6.8 µM. 3,400 tested, under 10 active. AID 743027, 2013;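 active = mean percent activation of the reporter above a cutoff set as the average over tested compounds plus their standard deviation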
Target sequence (P55055 whole entry, looked up, the tested form may be a part): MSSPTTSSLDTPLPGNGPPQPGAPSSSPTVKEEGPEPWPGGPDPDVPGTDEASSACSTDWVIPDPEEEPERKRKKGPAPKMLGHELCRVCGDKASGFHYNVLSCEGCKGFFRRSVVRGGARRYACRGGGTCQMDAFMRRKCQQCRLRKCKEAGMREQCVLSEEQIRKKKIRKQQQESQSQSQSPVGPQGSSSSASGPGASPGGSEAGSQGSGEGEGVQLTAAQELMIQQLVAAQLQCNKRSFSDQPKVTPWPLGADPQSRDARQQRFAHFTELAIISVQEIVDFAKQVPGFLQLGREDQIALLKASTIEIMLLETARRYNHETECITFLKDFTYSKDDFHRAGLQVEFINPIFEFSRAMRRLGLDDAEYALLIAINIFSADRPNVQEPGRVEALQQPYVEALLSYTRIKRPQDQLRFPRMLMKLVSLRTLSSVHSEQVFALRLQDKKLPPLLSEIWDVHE
hcDAF12 conf: H. contortus DAF-12 receptor agonists, confirmation, cell-based, luminescence, HEK293, lit1-tk-luc, triplicate; HEK293 hcDAF-12 lit1-tk-luc reporter; % of Δ7-dafachronic acid response; activation, % at 6.8 µM; shares compounds with hcDAF-12 act; hit rate 61% among 3,400;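 active = mean activation across triplicate tests above the threshold derived from the earlier primary screen, cut at about 5.5% in these data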
Large screens that a line does not name were inactive (follow-up assays come after a bar, where shown). An excerpt weighted towards active compounds, which were near 4.2% of everything screened.

COc1ccc(OCc2cc(C(=O)N3CCCC(CO)C3)no2)c2ccccc12 (stereo unspecified)	hcDAF-12 act 7.8, Wnt act 33, ssDAF-12 act 1.4 (no result: esBAF inh) | LXR ag inactive | hcDAF12 conf 9.5
O=C(N/N=C/c1cn(-c2ccccc2)nc1-c1cc2ccccc2o1)c1cccnc1	hcDAF-12 act 8.6, Wnt act 73, ssDAF-12 act 1.2 (no result: esBAF inh) | LXR ag inactive | hcDAF12 conf 11
O=C(/C=C/c1ccccc1)NNC(=O)c1cccnc1	none
O=C(NC(=S)Nc1cccc(Cl)c1N1CCCCC1)c1ccco1	none (no result: hcDAF-12 act, DAX1 inh, esBAF inh, ssDAF-12 act, hgDAF12 agonist)
CN(C)CCCNC(=O)C[C@H]1CC[C@H](NC(=O)c2ccccc2F)[C@@H](CO)O1	none (no result: hcDAF-12 act, DAX1 inh, Wnt act, ssDAF-12 act, hgDAF12 agonist)
O=S(=O)(c1ccc(N=C2NN=C(c3cc(F)ccc3F)CS2)cc1)N1CCOCC1	none (no result: esBAF inh)
Cc1ccc(NC(=S)Nc2ccccn2)cc1C	hcDAF-12 act 8.6, ssDAF-12 act 1.8, hgDAF12 agonist 13 (no result: esBAF inh) | LXR ag inactive | hcDAF12 conf 11
Cc1cccc(/C=C2\CCC(=C3SCCCS3)C2=O)c1	hcDAF-12 act 7.5 | LXR ag inactive | hcDAF12 conf 7.6
COc1ccccc1C(=O)Nc1nnc(C)s1	none (no result: esBAF inh, Wnt act)
N#C[C@H]1[C@H](c2ccc(C3=CCCCC3)cc2)[C@@H](CO)N1C(=O)NC1CCCCC1	none (no result: hcDAF-12 act, DAX1 inh, Wnt act, ssDAF-12 act, hgDAF12 agonist)
COCC(=O)N(C)C[C@H]1Oc2ncc(-c3ccc(C#N)cc3)cc2C(=O)N([C@H](C)CO)C[C@H]1C	none (no result: hcDAF-12 act, DAX1 inh, Wnt act, ssDAF-12 act, hgDAF12 agonist)
Cc1[nH]n(C(N)=S)c(=O)c1N=Nc1ccc2ccccc2c1	hcDAF-12 act 15, ssDAF-12 act 1.3, hgDAF12 agonist 13 | LXR ag inactive | hcDAF12 conf 9.0
Clc1ccc2nc(-c3ccc(Br)s3)cn2c1	hcDAF-12 act 15, ssDAF-12 act 1.0, hgDAF12 agonist 11 | LXR ag inactive | hcDAF12 conf 19
COc1ccc(-c2nc3c4ccccc4ccn3c2CN2CCCCC2)cc1	hcDAF-12 act 7.0 | LXR ag inactive | hcDAF12 conf inactive
Cc1ccc(NC(=O)Cc2cccs2)cc1Cl	none
COC(=O)c1ccc(NC(=O)Cc2ccc(F)cc2)cc1	none
O=c1nc(-c2ccccc2)c2ccccc2[nH]1	none (no result: Wnt act)
C=CCOc1c(CNc2cccc(C(=O)O)c2)cccc1OC	hcDAF-12 act 7.3, esBAF inh 52 (no result: Wnt act) | LXR ag inactive | hcDAF12 conf inactive
O=C(/C=C/c1ccco1)NC(=S)Nc1ccccc1O	hcDAF-12 act 6.8 (no result: esBAF inh) | LXR ag inactive | hcDAF12 conf inactive
C[C@@H]1CCCCO[C@H](CN(C)C(=O)Nc2ccccc2)[C@@H](C)CN([C@@H](C)CO)C(=O)c2cc(NS(=O)(=O)c3ccc(F)cc3)ccc2O1	none (no result: hcDAF-12 act, DAX1 inh, Wnt act, ssDAF-12 act, hgDAF12 agonist)
c1ccc2c(c1)ncc1cccn12	hcDAF-12 act 6.7, ssDAF-12 act 1.5 (no result: Wnt act) | LXR ag inactive | hcDAF12 conf inactive
CCCn1c(/C=C/c2ccccc2)nc2ccccc21	hcDAF-12 act 6.6, DAX1 inh 3.6, hgDAF12 agonist 11 (no result: Wnt act) | LXR ag inactive | hcDAF12 conf 7.9

High-throughput results as filed in PubChem.
